Assay outcomes: PubChem, National Center for Advancing Translational Sciences (NCATS)
Most compounds without a hit are left out; they make up all but 10% or so of the library.
HP1b binding inh: HTS for Inhibitors of HP1-beta Chromodomain Interactions with Methylated Histone Tails. AlphaScreen HP1-beta / biotin-H3K9me3 peptide binding. Potency, µM (top dose mostly 114 µM), inactives show at the highest dose activity change, negative = inhibition, hits mostly inhibitors. 0.56% of 390,000 active; note: nearly all actives have a fitted effect of over 70% in size
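Compound inhibition of the preformed complex between 50 nM HP1-beta and 50 nM biotinylated H3K9me3 peptide was read by AlphaScreen. Buffer was PBS pH 7.4 with 0.01% Tween-20. Incubations ran 30 min at room temperature, with 10 ug/mL donor/acceptor beads.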
JMJD2A Tudor: qHTS Assay for Inhibitors of JMJD2A-Tudor Domain. Lysine-specific demethylase 4A (Homo sapiens), O75164. AlphaScreen JMJD2A-Tudor / H3K4me3 peptide binding. Potency, µM (top dose mostly 114 µM), without a hit: at the highest dose activity change, negative = inhibition, hits mostly inhibitors. 4.4% of 390,000 active; note: % is set by controls: 0 for no effect and ±100 for the full control effect; nearly all actives have a fitted effect of over 50% in size
Target sequence (O75164 whole entry, looked up, the tested form may be a part): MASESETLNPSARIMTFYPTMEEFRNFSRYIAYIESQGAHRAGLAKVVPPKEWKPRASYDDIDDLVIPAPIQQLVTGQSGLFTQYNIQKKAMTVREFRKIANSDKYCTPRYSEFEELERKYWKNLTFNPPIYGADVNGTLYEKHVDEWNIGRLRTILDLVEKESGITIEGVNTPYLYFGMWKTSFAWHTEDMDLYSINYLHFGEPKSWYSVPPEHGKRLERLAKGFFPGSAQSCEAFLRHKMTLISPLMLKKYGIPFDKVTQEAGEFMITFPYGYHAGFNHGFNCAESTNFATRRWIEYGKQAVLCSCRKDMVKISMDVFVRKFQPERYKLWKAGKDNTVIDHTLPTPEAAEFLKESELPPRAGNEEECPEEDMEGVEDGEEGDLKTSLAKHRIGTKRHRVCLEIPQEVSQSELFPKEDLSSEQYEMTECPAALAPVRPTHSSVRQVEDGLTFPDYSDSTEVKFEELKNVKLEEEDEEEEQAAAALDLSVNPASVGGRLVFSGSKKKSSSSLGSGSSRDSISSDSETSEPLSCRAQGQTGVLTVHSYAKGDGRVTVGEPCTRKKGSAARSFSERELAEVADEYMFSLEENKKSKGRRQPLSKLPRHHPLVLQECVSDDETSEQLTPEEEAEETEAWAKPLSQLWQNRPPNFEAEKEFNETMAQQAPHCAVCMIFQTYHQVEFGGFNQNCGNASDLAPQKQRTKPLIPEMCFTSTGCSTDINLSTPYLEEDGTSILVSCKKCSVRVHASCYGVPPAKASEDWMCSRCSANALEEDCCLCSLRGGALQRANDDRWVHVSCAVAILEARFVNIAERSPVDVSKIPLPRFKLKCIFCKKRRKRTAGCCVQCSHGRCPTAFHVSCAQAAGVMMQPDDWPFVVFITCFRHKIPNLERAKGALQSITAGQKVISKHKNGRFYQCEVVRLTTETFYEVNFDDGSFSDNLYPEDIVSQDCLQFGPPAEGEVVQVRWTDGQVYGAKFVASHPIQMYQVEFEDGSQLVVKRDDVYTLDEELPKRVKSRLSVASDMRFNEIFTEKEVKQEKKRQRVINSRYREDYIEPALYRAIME
L3MBTL1 block: qHTS Assay for the Inhibitors of L3MBTL1; Lethal(3)malignant brain tumor-like protein 1 (Homo sapiens), Q9Y468; AlphaScreen L3MBTL1–H3K9me1 peptide binding; Potency, µM (highest dose often 57.1 µM), for inactives: top-dose activity, negative = inhibition, most hits filed as inhibitors; 0.66% of 230,000 active; note: % is set by controls: 0 for no effect and ±100 for the full control effect; nearly all actives have a fitted effect of over 60% in size
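AlphaScreen assay: L3MBTL1 (50 nM final) was preincubated 30 min at room temperature with biotinylated H3(1-15)K9me1 peptide (75 nM final), then 30 min with library compounds; streptavidin donor and nickel chelate acceptor beads (10 ug/mL final) added, 30 min dark.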
BAZ2B inh: qHTS Assay for Inhibitors of BAZ2B; AlphaScreen BAZ2B-H3K14Ac peptide displacement; Potency, µM (doses to about 114 µM), for inactives: top-dose activity change, negative = inhibition, hits mostly inhibitors; 4.4% of 360,000 active; AID 504333, 2011; note: % is set by controls: 0 for no effect and ±100 for the full control effect; nearly all actives have a fitted effect of over 60% in size
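Multi-concentration screen (max 110 uM) measuring displacement of acetylated histone H3 peptide from BAZ2B by AlphaScreen, using 50 nM protein, 50 nM peptide and 10 ug/mL streptavidin donor plus Ni-chelate acceptor beads.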
GLS inh: qHTS for Inhibitors of Glutaminase (GLS) | AID 624170, 2012 | 0.21% of 410,000 active | Glutaminase kidney isoform, mitochondrial (Homo sapiens), O94925 | GLS enzymatic activity, qHTS titration | Potency, µM (doses to about 45.5 µM), for the others: at the top dose activity change, negative = inhibition, usual class: inhibitors; note: % is set by controls: 0 for no effect and ±100 for the full control effect
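Enzyme dispensed in phosphate buffer (45 mM, pH 8.2, 0.02% Tween-20), compounds pinned in, then 1 mM L-glutamine solution and the glutamate oxidase–HRP–Amplex Red mix added; fluorescence read immediately and again after 30 min at room temperature.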
G9a block: qHTS Assay for Inhibitors of Histone Lysine Methyltransferase G9a. Histone-lysine N-methyltransferase EHMT2 (Homo sapiens), Q96KQ7. G9a H3K9 monomethylation, AlphaScreen, 2 h. Potency, µM (series often up to 102 µM), for the others: at the top dose activity, negative = inhibition, most hits filed as inhibitors. 8.8% of 350,000 active. AID 504332, 2011; note: % is set by controls: 0 for no effect and ±100 for the full control effect; nearly all actives have a fitted effect of over 75% in size
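Chemiluminescent proximity detection of H3K9 monomethylation, read after 10 min bead incubation in the dark. Reaction: 20 nM G9a, 500 nM biotin-H3K9 peptide, 20 uM SAM cofactor, 2 h, room temperature, following 15 min enzyme-compound preincubation.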
* hit, by the source's call; ? = inconclusive; . = not tested or not shown; [ ] = dose if it differs, or a comment. Calls come from the whole dose curve; as a rule, active = well fitted curve in the direction sought with a large enough effect; inconclusive = small, poorly fitted or top-dose-only effect, or another doubt; inactive = no such curve, though single readings can be large; an effect the other way counts as inactive or inconclusive. Potency is the fitted concentration of half-maximal effect.

SMILES	HP1b binding inh	JMJD2A Tudor	L3MBTL1 block	BAZ2B inh	GLS inh	G9a block
COc1cc(OC)c2c(c1C(CCN1CCOCC1)c1ccc(N(C)C)cc1)OC(=O)CC2c1ccc(N(C)C)cc1 (stereo not given)	14µM*	6.3µM*	.	10µM*	32%	-168%[59 µM]
COc1ccc(C2CC(=O)Oc3c(C(CCN4CCN(c5ccccc5)CC4)c4ccc(N(C)C)cc4)c(OC)cc(OC)c32)cc1 (stereo not given)	?	5µM*	.	4.5µM*	19%	?
CN(C)c1ccc(N=Cc2cccn2C)cc1	-34%	50µM*	.	20µM*	6%	8.9µM*
CCOc1ccc(NC(=O)CSc2ncc3c(n2)-c2ccccc2N(Cc2ccccc2C)S3(=O)=O)cc1	10%	10%	.	4%	0%	-6%[59 µM]
N=C1C(c2ccccc2)=C(O)CN1c1cccc(S(=O)(=O)N2CCOCC2)c1	10%	20µM*	2%	-1%	3%	1%
Cc1ccc(S(=O)(=O)N(CC(=O)N=Nc2c(O)[nH]c3ccccc23)c2ccc(C)c(C)c2)cc1	-13%	?	-11%	-32%	2%	12%[59 µM]
Cc1n[nH]c(=O)c2c(NC(=O)CSc3ccc(Br)cc3)oc(C)c12	22%	-13%	-4%	6%	-9%	?
O=C(/C=C/c1ccc(-c2ccccc2)o1)c1ccccc1	?	-4%	-21%	35µM*	-3%	?
CCN(C(=O)Cn1c(C(=O)OC)cc2sc(Cl)cc21)c1cccc(C)c1	7%	-8%	.	1%	-3%	7%[59 µM]
Cc1cccc(-c2nnc(C3CCN(S(=O)(=O)c4cccc(Cl)c4)CC3)o2)c1	-6%	-29%	.	-13%	10%	3.2µM*
O=C(CN1C(=O)COc2ccc(S(=O)(=O)N3CCCCCC3)cc21)Nc1cccc(Cl)c1	-12%	-24%	.	-19%	0%	-27%[59 µM]
COc1ccc(-c2noc(-c3cccc(OC)c3OC)n2)cc1	133%	115%	.	77%	4%	27%[59 µM]
ClC(CCN1CCN(Cc2ccccc2)CC1)c1ccccc1 (stereo not given)	11%	50µM*	.	.	0%	.
Cc1ccc2nc(-c3ccc(Cl)c(NC(=O)c4ccc5c(c4)OCCO5)c3)oc2c1	35%	-12%	.	-14%	-12%	7%[59 µM]
CCC12CN3CC(C)(CN(C1)C3c1c[nH]c3ccc(OC)cc13)C2=O (stereo not given)	10%	-27%	.	?	12%	?
COc1ccccc1C1NC(c2ccc3c(c2)OCO3)=CC(c2cc(Br)ccc2O)N1 (stereo not given)	12%[57 µM]	-12%[57.1 µM]	.	.	.	.
Cc1onc(-c2c(Cl)cccc2Cl)c1C(=O)NNc1ccccc1	-30%	79µM*	5%	?	?	.
CS(=O)(=O)N1CCCc2cc(C(=O)Nc3cccc(C(F)(F)F)c3)ccc21	27%	-24%	.	1%	-9%	-1%[59 µM]
Cc1ccc(C(=O)N2CCN(CCc3ccncc3)CC2)cc1	45%	-12%	.	-16%	7%	-2%[59 µM]
CC/C(=N/Nc1ccc(Cl)cc1)c1cnnc(SC)n1	43%	?	-1%	-33%	-23%	5.6µM*
C[C@@H]1C(=O)N(S(=O)(=O)c2ccc([N+](=O)[O-])cc2)[C@H]1c1ccc(F)cc1	35%	-5%	.	.	.	.
Cc1ccc(S(=O)(=O)NC(C(=O)N2CCOCCOCCOCCOCC2)C(C)C)cc1 (stereo not given)	24%	-9%	.	-21%	-3%	?
COc1ccc(/C=C(\NC(=O)/C=C/c2ccco2)C(=O)NCCc2nc3ccccc3[nH]2)cc1	?	?	-14%	50µM*	2%	?
COc1ccc(-n2nc3c(N4CCCC(C(=O)NCCc5ccccc5C)C4)nnc(C)c3c2C)cc1 (stereo not given)	34%	-11%	.	-19%	-3%	?
O=C(CC(c1cccs1)N1Cc2ccccc2C1=O)Nc1ccccc1F (stereo not given)	4%	-12%	.	-6%	3%	-6%[59 µM]
SMILES	HP1b binding inh	JMJD2A Tudor	L3MBTL1 block	BAZ2B inh	GLS inh	G9a block
COc1ccc(N2CC(C(=O)Nc3ccc([N+](=O)[O-])cc3Br)CC2=O)cc1 (stereo not given)	-6%	-28%	.	-10%	4%	?
CCOC1=C/C(=C/c2c(N)n3nc(CC(=O)N4CCCC4)sc3nc2=O)C=CC1=O	12%	-25%	.	-21%[57.1 µM]	-11%	79µM*
Cc1cc(-c2n[nH]c(=S)n2/N=C/c2sccc2C)n[nH]1	?	3.2µM*	-4%	?	-20%	1.3µM*
O=C(O)C1CCCCC1C(=O)Nc1nc(-c2ccc(Cl)s2)cs1 (stereo not given)	23%	?	-2%	56µM*	5%	45µM*
O=C(O)CCCN1C(=O)C(=O)/C(=C(/O)c2ccccc2)C1/C=C/c1ccccc1 (stereo not given)	2%	45µM*	2%	?	?	22%[0.501 µM]
COc1ccc2c(CC(=O)OCC(=O)Nc3ccc(C)cc3)coc2c1	4%	-29%	?	50µM*	-10%	-8%[12.7 µM]
COc1ccc(NC(=O)c2cccc(N3CCCS3(=O)=O)c2)c(OC)c1	6%	-15%	.	-3%	4%	0%[59 µM]
Cc1ccc(N2CC(NC(=O)C3CCCCC3)CC2=O)cc1C (stereo not given)	25%	-5%	.	3%	1%	5%[59 µM]
COc1ccc(CCNC(=O)CCn2c(=O)c3ccccc3n(Cc3ccccc3C)c2=O)cc1OC	34%	1%	.	?	-6%	-8%[59 µM]
O=C(NCCc1ccccc1)c1sc2ncccc2c1-n1cccc1	-5%[57 µM]	-32%	.	-39%	-5%	-2%[59 µM]
COc1ccc(Nc2ccc3cc(S(=O)(=O)N4CCCC4)ccc3n2)cc1Cl	41%	7%	.	2%	5%	19%[59 µM]
CC(C)c1ccc(NC2=NCC(=O)N2Cc2cccs2)cc1	44%	-5%	7%	?	11%	?
CC(C)Cn1c(=S)[nH]c2cc(Cl)ccc21	?	-14%	-8%	-32%	29%	6.3µM*
[O-]/[N+](=C\c1ccc(OC(F)F)cc1)c1ccccc1	56%	-2%	0%	-7%	1%	50µM*
COCCN(C(=O)Cc1ccc(S(=O)(=O)N2CCOCC2)s1)c1c(N)n(CC(C)C)c(=O)[nH]c1=O	9%	-11%	.	.	0%	.
CCC1(c2ccccc2)NC(=S)N(c2cccc(C)c2C)N1 (stereo not given)	34%	-2%	6%	-24%	-22%	32µM*
CCN(CC)CCNC(=O)CCCCn1c(=S)[nH]c2c([nH]c3ccc(OC)cc32)c1=O	?	4µM*	-1%	?	-4%	13µM*
CC1=NN(c2ccc(C)cc2)C(=O)/C1=C\C=C\c1ccccc1	5.6µM*	4.5µM*	?	2.5µM*	-4%	4.5µM*
O=C(CSc1ccc2c(c1)OCCO2)NCc1ccco1	24%	-17%	-6%	?	6%	50µM*
O=C(Nc1ccccc1)N1CC=C(c2ccccc2)CC1	.	.	.	8%	.	-42%[12.7 µM]
CCOc1ccccc1NCc1cc(=O)oc2cc(C)ccc12	-15%	?	.	-36%	-14%	45µM*
